High-throughput results (PubChem)
PGK inhibitor – blocks T. brucei phosphoglycerate kinase; Potency, µM (top dose mostly 57.5 µM), actives largely listed as inhibitors; PGK/GAPDH coupled, Kinase-Glo luminescence, 60 min; actives 0.043% (n = 380,000); AID 602233; P07378; note: nearly all actives have a fitted effect of over 60% in size
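Luminescent ATP detection (Kinase-Glo Plus) follows a 60-minute room-temperature incubation, with wells lacking PGK as controls. Buffer: 100 mM TEA (pH 7.6), 5 mM MgCl2, 0.01% Tween-20. Coupling enzyme GAPDH (100 nM final) supplies unstable 1,3-BPG in-well.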
Pin1 inh – human Pin1 inhibition | Pin1 FP peptide displacement, HiFluor488, 10 min | Q13526 | actives 0.009% (n = 390,000) | Potency, µM (top dose mostly 115 µM), actives largely listed as inhibitors; active = well fitted inhibition curve with a large enough effect in the polarisation, with a control signal flat, not every such curve was filed as active; inconclusive = small, poorly fitted or top-dose-only effect, or effect the other way, or a change in a side signal; inactive = no such curve, though single readings can be large or run the other way; the % refers to the polarisation
Target sequence (Q13526 whole entry, looked up): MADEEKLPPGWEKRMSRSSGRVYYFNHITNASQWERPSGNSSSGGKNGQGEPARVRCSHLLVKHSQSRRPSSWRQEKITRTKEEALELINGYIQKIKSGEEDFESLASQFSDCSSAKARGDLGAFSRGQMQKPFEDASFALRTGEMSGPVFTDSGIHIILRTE
HEK293 tox – cytotoxic in the GLP-1 receptor inverse agonist counter-screen; actives 0.13% (n = 410,000); Potency, µM (series often up to 38.3 µM), usual class: inhibitors; HEK293 cAMP-luciferase reporter cells, luminescence, 24 h;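 note: loss of luciferase light is scored as toxicity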
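Compound-treated cells are incubated 24 hr at 37 deg C under 5% CO2 after a 12 hour attachment period, then luciferase detection reagent is added and luminescence is measured following 12 min at room temperature; lowered signal indicates toxicity.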
Tb PFK inh – blocks T. brucei phosphofructokinase | O15648 | T. brucei PFK, ADP-Glo luminescence | Potency, µM (titrated, usually from 57.5 µM), hits mostly inhibitors | actives 0.17% (n = 330,000); note: nearly all actives have a fitted effect of over 60% in size
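In TEA buffer at pH 8.0 with 5 mM MgCl2, enzyme (1.25 nM) converted F6P (0.5 mM) and ATP (0.1 mM) for 45 min at room temperature. ADP product was read by luciferase luminescence.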
GLP1R ag – activates the human GLP-1 receptor; HEK293 GLP-1R CRE-luciferase, luminescence, 4-6 h; cells express a hypersensitive GLP-1R form; Potency, µM (top dose mostly 45.6 µM), hits mostly activators; actives 0.007% (n = 380,000)
Target sequence (P43220 whole entry, looked up): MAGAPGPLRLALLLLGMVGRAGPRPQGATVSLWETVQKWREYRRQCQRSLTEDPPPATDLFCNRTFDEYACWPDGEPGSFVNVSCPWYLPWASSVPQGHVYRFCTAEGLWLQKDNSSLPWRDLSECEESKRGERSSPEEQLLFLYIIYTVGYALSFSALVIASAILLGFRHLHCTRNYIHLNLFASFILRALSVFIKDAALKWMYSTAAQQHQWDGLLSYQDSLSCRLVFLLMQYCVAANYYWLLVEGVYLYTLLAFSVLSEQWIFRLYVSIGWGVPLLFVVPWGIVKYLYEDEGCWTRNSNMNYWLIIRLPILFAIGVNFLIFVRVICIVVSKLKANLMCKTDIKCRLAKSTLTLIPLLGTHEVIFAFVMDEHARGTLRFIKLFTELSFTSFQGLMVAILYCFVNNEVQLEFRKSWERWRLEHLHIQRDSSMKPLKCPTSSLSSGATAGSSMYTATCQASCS
GLP1R inv ag – acts as inverse agonist at human GLP-1 receptor; HEK293 GLP-1R CRE-luciferase, luminescence, 24 h; GLP-1R form is constitutively active; Potency, µM (series often up to 38.3 µM), hits mostly inhibitors; actives 1.6% (n = 410,000); AID 624417; note: nearly all actives have a fitted effect of over 55% in size
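GLP-1R inverse agonism mode: basal reporter luminescence in engineered HEK293 cells measured after one day of compound exposure at 37 deg C, with a 12 min room-temperature detection step.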
Each line names hits and unclear results; the compound was inactive in the other large screens. Shown are actives, neighbours in structure and some others; about 1.8% of the full set was active somewhere. Unless noted, calls come from the whole dose curve; as a rule, active = well fitted curve in the direction sought with a large enough effect; inconclusive = small, poorly fitted or top-dose-only effect, or another doubt; inactive = no such curve, though single readings can be large; an effect the other way counts as inactive or inconclusive.

Cc1ccc(OCCOc2cccc(C=C3C(=O)NC(=O)NC3=O)c2)c(C)c1	GLP1R inv ag 6.3µM
CNc1ccc2nc3ccccc3[n+](C)c2c1	Pin1 inh inconclusive, GLP1R inv ag inconclusive
Cc1ccccc1-n1c(/C=C/c2c(C)[nH]c3ccccc23)nc2ccccc2c1=O	Pin1 inh inconclusive, GLP1R inv ag 4µM (no result: Tb PFK inh, GLP1R ag)
COC(=O)C1=C(C)N(Cc2ccccc2)C(=NCc2cccc(C(F)(F)F)c2)N[C@H]1c1cccc(F)c1	Pin1 inh inconclusive, HEK293 tox 22µM, GLP1R inv ag inconclusive
Cc1cc(C(=O)CCl)c(C)n1CCc1ccc(F)cc1	HEK293 tox inconclusive, GLP1R inv ag inconclusive
CC(=NCCCn1ccnc1)c1c(O)n(-c2ccccc2)c(=O)[nH]c1=O	none
Cc1ccc(NCc2cccn2-c2nnc(N3CCC(C(=O)NCc4ccc(OC(C)C)cc4)CC3)s2)cc1	GLP1R inv ag 10µM (no result: PGK inhibitor, Tb PFK inh, GLP1R ag)
Cc1noc(NS(=O)(=O)c2ccc(NC(=O)CCCOc3ccc(Cl)cc3Cl)cc2)c1C	Pin1 inh inconclusive
CCOP(=O)(OCC)C(NC(=O)Nc1ccc(Cl)c(Cl)c1)c1ccccc1 (stereo not drawn)	GLP1R inv ag 8.9µM
O=C1NC(=O)N(Cc2ccccc2)C(=O)/C1=C\C=C\c1ccco1	Pin1 inh inconclusive, HEK293 tox inconclusive, GLP1R inv ag inconclusive
CS(=O)(=O)c1ccc(C2=C(CNC(=O)c3ccc([N+](=O)[O-])cc3)[C@H]3CC[C@@H](C2)N3Cc2ccccc2)cc1	none (no result: Pin1 inh, Tb PFK inh)
N#CC1=C(N)NC(SCC(=O)Nc2ccc(Br)cc2)=C(C#N)C12CCCCC2	HEK293 tox inconclusive, GLP1R inv ag 7.9µM
O=C1NC(=O)N(CCc2ccc(F)cc2)C(=O)/C1=C\C=C\c1ccccc1	none
CCOP(=O)(OCC)C(NC(=O)Nc1ccc(C)c(Cl)c1)c1ccccc1 (stereo not drawn)	GLP1R inv ag inconclusive
Cc1ccc(NC(=O)N(Cc2ccc3c(c2)OCO3)C2CCN(Cc3ccccc3)CC2)cc1C	GLP1R inv ag inconclusive (no result: Tb PFK inh, GLP1R ag)
CCOC(=O)c1c(C=O)c2ccccc2n1Cc1ccccc1	GLP1R inv ag 10µM
CO[C@H]1[C@@H](O)CC(OC2[C@@H](O)CC(OC3[C@@H](O)C[C@H](OC4CC[C@@]5(C)C(CCC6C5CC(O)[C@]5(C)[C@H](C7=CC(=O)OC7)CCC65O)C4)O[C@@H]3C)O[C@@H]2C)O[C@@H]1C (stereo partly drawn)	none (no result: PGK inhibitor, Pin1 inh, HEK293 tox, Tb PFK inh, GLP1R inv ag)
Cc1ccccc1-n1c(/C=C/c2ccc(N(C)C)cc2)nc2ccccc2c1=O	Pin1 inh inconclusive, GLP1R inv ag 8.9µM (no result: Tb PFK inh, GLP1R ag)
CS(=O)(=O)c1ccc(C2=C(CNC(=O)c3ccc([N+](=O)[O-])cc3)[C@H]3CC[C@@H](C2)N3CCOc2ccccc2)cc1	HEK293 tox inconclusive, GLP1R inv ag 10µM (no result: Pin1 inh, Tb PFK inh)
C=CCS(=O)(=O)N1CCC(CCOc2ccccc2)(C(=O)OCC)CC1	GLP1R inv ag inconclusive
COc1cccc(OP(=O)(Nc2ccccc2)Oc2cccc(OC)c2)c1	HEK293 tox inconclusive, GLP1R inv ag 10µM
Cc1ccc(NC(=O)N(Cc2ccc3c(c2)OCO3)C2CCN(Cc3ccccc3)CC2)cc1Cl	GLP1R inv ag 13µM (no result: Tb PFK inh, GLP1R ag)
CN1CCN(c2ccc(Nc3ccnc4cc(Cl)ccc34)cc2)CC1	HEK293 tox 3.5µM, GLP1R inv ag 2µM
COc1ccc(NCc2nc3ccccc3n2CCOc2ccc(C)cc2)cc1	HEK293 tox inconclusive, GLP1R inv ag inconclusive
O=C1NC(=O)N(Cc2ccco2)C(=O)/C1=C/C=C/c1ccco1	PGK inhibitor inconclusive, Pin1 inh inconclusive, Tb PFK inh 30µM, GLP1R inv ag inconclusive
CN(C)CCCN(C(=O)CCc1ccccc1)c1nc2ccc(Br)cc2s1	HEK293 tox inconclusive, GLP1R inv ag 6.3µM
Cc1cccc(NP(=O)(Oc2ccccc2)Oc2ccccc2)c1C	GLP1R inv ag 10µM
Cc1cc(C)nc(Sc2nc(Nc3ccccc3)nc(Sc3nc(C)cc(C)n3)n2)n1	HEK293 tox inconclusive
CC(=O)Nc1cc(-c2cccc(C(=O)NCCN(C)C)c2)cn2c(-c3cccc(C(F)(F)F)c3)cnc12	HEK293 tox inconclusive, GLP1R inv ag inconclusive (no result: PGK inhibitor, Pin1 inh, Tb PFK inh)
COc1cccc(C(=O)Oc2c(Sc3ccc(C)cc3)c(C)nn2C(C)(C)C)c1OC	HEK293 tox inconclusive, GLP1R inv ag 3.2µM (no result: Tb PFK inh, GLP1R ag)
CNC(=O)c1cccn(Cc2cccc(C(F)(F)F)c2)c1=O	none
O=C(OC(c1ccc(NS(=O)(=O)c2ccccc2)cc1)(C(F)(F)F)C(F)(F)F)c1ccccc1	HEK293 tox inconclusive, GLP1R inv ag inconclusive
C=CCNc1nc(NCc2ccc(N(C)C)cc2)c2sc(-c3ccccc3)cc2n1	HEK293 tox inconclusive, GLP1R inv ag inconclusive (no result: PGK inhibitor, Pin1 inh, Tb PFK inh)
O=C(Nc1ccc(Cl)c(C(F)(F)F)c1)NC1CC2CCCC(C1)N2Cc1ccccc1 (stereo not drawn)	HEK293 tox inconclusive, GLP1R inv ag 2.5µM
CN1C(=O)/C(=C/C=C/c2ccco2)C(=O)NC1=S	PGK inhibitor 28µM, Pin1 inh inconclusive, Tb PFK inh inconclusive
CC(Oc1ccc(F)cc1)C(=O)N(CCC1=CCCCC1)c1c(N)n(Cc2ccccc2)c(=O)[nH]c1=O (stereo not drawn)	HEK293 tox inconclusive, GLP1R inv ag 11µM
C#CCN1CC(=O)N(COC(=O)[C@@H]2[C@@H](C=C(C)C)C2(C)C)C1=O	none (no result: PGK inhibitor, Pin1 inh, HEK293 tox, Tb PFK inh, GLP1R inv ag)
